Among the data in PubChem BioAssay (NCATS) are Potency values, retold here.

Results filed as inconclusive are left out. A call without a number means that no potency is given here. Calls of active or inactive are those of the source. The call rests on the fitted dose curve; in most records, active means well fitted inhibition curve with a large enough effect; inconclusive means small, poorly fitted or top-dose-only effect; inactive means flat fitted curve, though single readings scatter.
Potency means the concentration at half of the fitted maximal effect.

For this assay, the system named is CP203. The assay is described as follows: qHTS profiling for inhibitors of Plasmodium falciparum proliferation (AID 504749). Further: nearly all actives have a fitted effect of over 60% in size. The settings on record: P. falciparum in erythrocytes, SYBR Green DNA, 72 h; series mostly up to 28.7 µM. From the text:
NIH National Institute of Allergy and Infectious Diseases [NIAID] NIH Chemical Genomics Center [NCGC] MLPCN Grant: None Assay Provider: Xinzhuan Su, NIAID NCGC Assay Overview: Plasmodium falciparum is a virulent malarial parasite that kills 1-2 million people worldwide each year. Transmitted by mosquitoes, the sporozoite form of the parasite enters the blood stream to infect hepatocytes, where they become merozoites that infect red blood cells (erythrocytes). Within erythrocytes, merozoites begin a […] cycle of growth and division, after which the parasite is released to infect new red blood cells. Gametocytes, which form within erythrocytes as well, circulate in the bloodstream and are ingested by the mosquito, thereby completing the life cycle. To profile malarial isolates for differential chemical responses and to identify inhibitors of malarial growth, an assay that measures P. falciparum growth and replication within erythrocytes was employed. This assay uses a DNA binding fluorescent dye (SYBR Green) to detect parasite DNA following cell lysis. Because mature erythrocytes lack DNA, only Plasmodium-derived DNA is detected.
NCGC Assay Protocol Summary: The SYBR Green viability assay was adapted from a method described previously (Plouffe et al., 2008). For screening 3 ul culture medium was dispensed into 1536 well black clear bottom plates (Aurora Biotechnologies) using a Multidrop Combi (Thermo Fisher Scientific Inc.), 23 nL compounds in DMSO were added by a pin tool (Kalypsys), and 5 ul of erythrocytes infected with P. falciparum (0.3% parasitemia, 2.5% hematocrit final concentration) were added. The plates were incubated at 37 C in a humidified incubator in 5% CO2 for 72 h, and 2 ul lysis buffer (20 mM Tris HCl, 10 mM EDTA, 0.16% saponin, 1.6% triton X, 10X SYBR Green I supplied as 10,000X […] by Invitrogen) was added to each well. The plates were mixed for 25 sec with gentle shaking and incubated overnight at room temperature in the dark. The following morning, fluorescence intensity at 485(14) nm excitation and 535(25) nm emission wavelengths was measured on an EnVision (Perkin Elmer) plate reader. Plate reads were normalized relative to the control inhibitor (0.29 uM artemisinin) and vehicle (DMSO) wells present on each plate and then corrected by an algorithm using vehicle-only control plates at the beginning and end of the compound plate stack.
For `O=C1C(CCC(O)c2ccc(F)cc2)C(c2ccc(O)cc2)N1c1ccc(F)cc1` (centres undefined), the Potency result is “inactive”.
As for `N#Cc1c(N(CC(=O)O)CC(=O)O)sc(C(=O)O)c1CC(=O)O`, the Potency entry was “inactive”.
Regarding `Cc1cc2nc3c(=O)[nH]c(=O)nc-3n(CC(O)C(O)C(O)CO)c2cc1C` (centres undefined), the Potency result is “inactive”.
For `C=C1c2cccc(O)c2C(O)=C2C(=O)[C@@]3(O)C(O)=C(C(N)=O)C(=O)[C@@H](N(C)C)[C@@H]3[C@@H](O)[C@H]12`, the Potency result is “inactive”.
With `O=C(O)c1nc(=O)[nH]c(=O)[nH]1`, the Potency entry was “inactive”.
As for `CS(=O)(=O)c1ccc(C2=C(c3ccccc3)C(=O)OC2)cc1`, the Potency result is “inactive”.
On to `COc1c(C)c2c(c(O)c1CC=C(C)CCC(=O)OCCN1CCOCC1)C(=O)OC2`, for which the Potency is 6.01 µM (active).
The entry for `COc1cc2c(cc1OC)CC(=O)N(CCCN(C)C[C@H]1Cc3cc(OC)c(OC)cc31)CC2` is “inactive”; for `NS(=O)(=O)c1cc(Cl)c(Cl)c(S(N)(=O)=O)c1` it is “inactive”; for `CN1CC(=O)N2C(Cc3c([nH]c4ccccc34)[C@H]2c2ccc3c(c2)OCO3)C1=O` (some centres undefined) it is “inactive”.
Turning to `COc1ccnc(CS(=O)c2nc3ccc(OC(F)F)cc3[nH]2)c1OC` (centres undefined), the Potency entry is “inactive”.
The entry for `N#CC(c1ccc(Cl)cc1)c1c(Cl)cc(-n2ncc(=O)[nH]c2=O)cc1Cl` (centres undefined) is “inactive”.
The figure for `Clc1ccc(COC(Cn2ccnc2)c2ccc(Cl)cc2Cl)c(Cl)c1` (centres undefined) is 5.1 µM (active); for `CC(C)CN(C[C@@H](O)[C@H](Cc1ccccc1)NC(=O)O[C@H]1CO[C@H]2OCC[C@H]21)S(=O)(=O)c1ccc(N)cc1` it is “inactive”.
